From PubChem BioAssay (Tox21)
Records with an inconclusive call do not appear. Activity calls are given as the source filed them. Unless noted, calls come from the whole dose curve; as a rule, active = well fitted curve in the direction sought with a large enough effect in the repeat runs; inconclusive = weak or mixed curves; inactive = no such curve, though single readings can be large; an effect the other way counts as inactive or inconclusive.

Legend:
[1] = qHTS assay to identify small molecule antagonists of the vitamin D receptor (VDR) signaling pathway - cell viability counter screen (AID 743225); note: % is set by controls: 0 for no effect and ±100 for the full control effect; nearly all actives have a fitted effect of over 50% in size
In short: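 Parallel cytotoxicity test: VDR-UAS-bla HEK 293T, 3 nM (final) 1-alpha,25-dihydroxyvitamin D3 with test compound, 16 h, 37C. Endpoint is CellTiter-Glo luminescence in the same wells.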

[2] = qHTS assay to identify small molecule agonists of the NFkB signaling pathway - cell viability counter screen (AID 1159515; calls by dose curve; note: series mostly up to about 61 µM; % is set by controls: 0 for no effect and ±100 for the full control effect; nearly all actives have a fitted effect of over 55% in size)
In short: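 Viability in NFkB-bla ME-180 cells was measured by CellTiter-Glo luminescence, 30 min room temperature, in wells already treated 5 hr with compounds and read for reporter FRET.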

[3] = qHTS assay to identify small molecule agonists of the endoplasmic reticulum stress response signaling pathway (AID 1159516; active = well fitted activation curve with a large enough effect in the signal ratio in the repeat runs, not every such curve was filed as active; the % refers to the signal ratio; note: % is set by controls: 0 for no effect and ±100 for the full control effect)
In short: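 ER stress element reporter (bla) in HeLa. 1,500 cells/well, overnight attachment; 5 hr compound; 2 hr RT substrate; dual-emission fluorescence.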

[4] = qHTS assay to identify small molecule agonists of the endoplasmic reticulum stress response signaling pathway - cell viability counter screen (AID 1159517; calls by dose curve;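 note: HeLa cells carrying an ER stress response element beta-lactamase reporter; series mostly up to about 61 µM; % is set by controls: 0 for no effect and ±100 for the full control effect; nearly all actives have a fitted effect of over 50% in size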)
In short: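 CellTiter-Glo was added to wells already read for beta-lactamase FRET, and luminescence was recorded 30 min later. Cells: ESRE-bla HeLa, 1,500 per well, compound exposure 5 hr at 37 C.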

[5] = qHTS assay to identify small molecule antagonists of the retinoid-related orphan receptor gamma (ROR-gamma) signaling pathway - cell viability counter screen (AID 1159520); note: % is set by controls: 0 for no effect and ±100 for the full control effect; nearly all actives have a fitted effect of over 50% in size
In short: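 Tet-on ROR gamma CHO cells (1,000/well) were plated 4 hr, given compounds in DMSO for 2 hr at 37 C, then induced with 1 uM final doxycycline for 16 hr. Viability was read as ATP by CellTiter-Glo luminescence after 30 min.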

[6] = biological target: Nuclear receptor ROR-gamma (Homo sapiens) (UniProt P51449); assay: qHTS assay to identify small molecule antagonists of the retinoid-related orphan receptor gamma (ROR-gamma) signaling pathway (AID 1159521;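 note: CHO cells with doxycycline inducible ROR-gamma driving an RORE luciferase reporter; top concentration of the series differs between compounds; % is set by controls: 0 for no effect and ±100 for the full control effect; nearly all actives have a fitted effect of over 50% in size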)
In short: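 Decreased RORE-driven luciferase luminescence indicates antagonism. Tet-on RORγ CHO cells received compound, then 1 uM final doxycycline 2 h later; signal read after 16 h incubation.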

[7] = qHTS assay to identify small molecule agonists of the AP-1 signaling pathway - cell viability counter screen (AID 1159525; calls by dose curve; note: nearly all actives have a fitted effect of over 55% in size)
In short: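 ME-180 AP-1-bla, 2500 cells/well, Opti-MEM + 0.5% dialyzed FBS; overnight 37 °C; cpd 15-pt titration, 5 h 37 °C; CellTiter-Glo 30 min RT; luminescence read; normalised to TOAB and DMSO controls.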

[8] = qHTS assay to identify small molecule agonists of the AP-1 signaling pathway (AID 1159526; calls by dose curve; note: % is set by controls: 0 for no effect and ±100 for the full control effect)
[9] = biological target: Retinoic acid receptor RXR-alpha (Homo sapiens) (UniProt P19793); assay: qHTS assay to identify small molecule agonists of the RXR signaling pathway (AID 1159527; calls by dose curve; note: % is set by controls: 0 for no effect and ±100 for the full control effect; nearly all actives have a fitted effect of over 35% in size)
In short: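 16 hr incubation of compound-treated RXR-alpha-UAS-bla HEK 293T cells (2% charcoal-stripped FBS, 37 C) preceded a 2 hr room-temperature LiveBLAzer FRET substrate step and blue/green fluorescence measurement.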

[10] = qHTS assay to identify small molecule agonists of the RXR signaling pathway - cell viability counter screen (AID 1159529)
In short: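 In this parallel viability measure, GeneBLAzer RXR-alpha HEK 293T cells (2% charcoal-stripped FBS) were given a 5 hr preincubation, treated with compounds 16 hr at 37 C, and read by CellTiter-Glo luminescence.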

[11] = qHTS assay to identify small molecule antagonists of the retinoid acid receptor (RAR) signaling pathway - cell viability counter screen (AID 1159551); note: % is set by controls: 0 for no effect and ±100 for the full control effect; nearly all actives have a fitted effect of over 35% in size
In short: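 Following overnight attachment, C3RL4 reporter cells received DMSO-dissolved compounds and then retinol (1 uM final). Six hours later at 37 C, ATP content was measured by CellTiter-Glo luminescence.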

[12] = qHTS assay to identify small molecule antagonists of the retinoic acid receptor (RAR) signaling pathway (AID 1159552)
In short: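 C3RL4 RARE-luc cells, overnight plating; retinol 1 uM final added right after compound; 6 hr 37 C; luciferase read at 30 min RT.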

[13] = qHTS assay to identify small molecule agonists of the retinoic acid receptor (RAR) signaling pathway (AID 1159553); note: % is set by controls: 0 for no effect and ±100 for the full control effect
In short: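 Cell line C3RL4, RARE luciferase reporter. Treatment: compounds in DMSO, 6 hr, 37 C, 5% CO2, after overnight plating. Detection: luminescence, 30 min RT after reagent.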

[14] = qHTS assay to identify small molecule antagonists of the estrogen related receptor (ERR) signaling pathway from Tox21 library - cell viability counter screen (AID 1224834); note: % is set by controls: 0 for no effect and ±100 for the full control effect; nearly all actives have a fitted effect of over 30% in size
In short: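 Viability readout (CellTiter-Fluor fluorescence, 30 min at 37 C) multiplexed with the ERR assay; cells treated 17.5 h at 37 C with compounds delivered in DMSO.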

[15] = biological target: Luciferin 4-monooxygenase (Photinus pyralis) (UniProt P08659); assay: qHTS assay to identify small molecule inhibitors of firefly luciferase (AID 1224835); note: series mostly up to about 120 µM; % is set by controls: 0 for no effect and ±100 for the full control effect; nearly all actives have a fitted effect of over 25% in size
In short: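 Quantitative HTS format; KM concentrations of both substrates. Purified P. pyralis FLuc activity quantified from luminescence images.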

[16] = qHTS assay to identify small molecule agonists of the constitutive androstane receptor (CAR) signaling pathway - cell viability counter screen (AID 1224836); note: series mostly up to about 92 µM; % is set by controls: 0 for no effect and ±100 for the full control effect; nearly all actives have a fitted effect of over 45% in size
In short: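 Using CellTiter-Fluor, viability of HepG2 cells harbouring hCAR and CYP2B6-2.2kb was measured following 23 h incubation with a 15-concentration compound series plus PK11195 (0.75 uM final).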

[17] = qHTS assay to identify small molecule antagonists of the constitutive androstane receptor (CAR) signaling pathway - cell viability counter screen (AID 1224837); note: series mostly up to about 92 µM; % is set by controls: 0 for no effect and ±100 for the full control effect; nearly all actives have a fitted effect of over 45% in size
In short: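 Fluorescence from CellTiter-Fluor served as the viability signal. Human hepatoma HepG2 cells stably bearing hCAR and CYP2B6-2.2kb received compound plus CITCO (50 nM final) for 23 hr.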

[18] = biological target: Nuclear receptor subfamily 1 group I member 3 (Homo sapiens) (UniProt Q14994); assay: qHTS assay to identify small molecule antagonists of the constitutive androstane receptor (CAR) signaling pathway (AID 1224838);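 note: HepG2 cells stably expressing hCAR with CYP2B6 luciferase reporter stimulated by CITCO; % is set by controls: 0 for no effect and ±100 for the full control effect; nearly all actives have a fitted effect of over 40% in size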
In short: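 Quantitative HTS in double-stable HepG2-CYP2B6-hCAR cells. After 4 h plating, cells get compound (15 concentrations) and CITCO at 50 nM final, incubate 24 h at 37 C, then ONE-Glo luminescence is read.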

[19] = biological target: Nuclear receptor subfamily 1 group I member 3 (Homo sapiens) (UniProt Q14994); assay: qHTS assay to identify small molecule agonists of the constitutive androstane receptor (CAR) signaling pathway (AID 1224839);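 note: HepG2 cells stably carrying human CAR and a CYP2B6 luciferase reporter; series mostly up to about 92 µM; % is set by controls: 0 for no effect and ±100 for the full control effect; nearly all actives have a fitted effect of over 15% in size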
In short: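 Double-stable HepG2 cells (hCAR, CYP2B6-2.2kb) seeded 4 h before compound addition. Exposure 24 h with 0.75 uM PK11195 final. Luciferase detected by ONE-Glo.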

[20] = qHTS assay to identify small molecule antagonists of the estrogen related receptor signaling pathway with the pleiotropic PPARgamma coactivator (PGC) from Tox21 10K library - cell viability counter screen (AID 1224840; active = well fitted cell-killing curve with a large enough effect in the repeat runs, not every such curve was filed as active; note: % is set by controls: 0 for no effect and ±100 for the full control effect; nearly all actives have a fitted effect of over 40% in size)
In short: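 Compounds in DMSO, alongside positive and negative controls, were pinned onto PGC/ERR cells (2,000 per well). Exposure lasted 17.5 hours at 37 C, followed by a 30-minute CellTiter-Fluor incubation and fluorescence reading.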

Retinoic acid receptor RXR-alpha (Homo sapiens), sequence (P19793 whole entry, looked up): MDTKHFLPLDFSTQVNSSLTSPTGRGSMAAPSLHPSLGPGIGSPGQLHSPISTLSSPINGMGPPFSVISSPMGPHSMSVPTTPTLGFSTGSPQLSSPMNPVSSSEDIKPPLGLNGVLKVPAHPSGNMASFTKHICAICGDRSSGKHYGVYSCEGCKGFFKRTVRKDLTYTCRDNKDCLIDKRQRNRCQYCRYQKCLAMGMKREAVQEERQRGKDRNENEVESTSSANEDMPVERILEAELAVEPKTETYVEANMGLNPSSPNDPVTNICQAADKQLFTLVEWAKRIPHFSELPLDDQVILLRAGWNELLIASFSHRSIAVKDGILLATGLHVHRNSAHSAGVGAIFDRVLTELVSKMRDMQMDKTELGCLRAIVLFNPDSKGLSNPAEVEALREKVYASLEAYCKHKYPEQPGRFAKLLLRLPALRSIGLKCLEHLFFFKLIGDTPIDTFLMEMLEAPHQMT
Nuclear receptor subfamily 1 group I member 3 (Homo sapiens), sequence (Q14994 whole entry, looked up): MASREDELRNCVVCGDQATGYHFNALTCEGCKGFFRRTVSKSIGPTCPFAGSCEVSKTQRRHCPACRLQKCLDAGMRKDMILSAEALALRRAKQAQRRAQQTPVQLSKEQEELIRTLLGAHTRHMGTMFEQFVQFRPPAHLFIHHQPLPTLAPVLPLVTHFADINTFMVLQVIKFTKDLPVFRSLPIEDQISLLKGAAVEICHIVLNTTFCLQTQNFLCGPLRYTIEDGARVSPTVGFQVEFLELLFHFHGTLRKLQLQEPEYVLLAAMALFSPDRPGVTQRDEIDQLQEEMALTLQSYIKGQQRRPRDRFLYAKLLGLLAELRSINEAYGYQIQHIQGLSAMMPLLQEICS
Luciferin 4-monooxygenase (Photinus pyralis), sequence (P08659 whole entry, looked up): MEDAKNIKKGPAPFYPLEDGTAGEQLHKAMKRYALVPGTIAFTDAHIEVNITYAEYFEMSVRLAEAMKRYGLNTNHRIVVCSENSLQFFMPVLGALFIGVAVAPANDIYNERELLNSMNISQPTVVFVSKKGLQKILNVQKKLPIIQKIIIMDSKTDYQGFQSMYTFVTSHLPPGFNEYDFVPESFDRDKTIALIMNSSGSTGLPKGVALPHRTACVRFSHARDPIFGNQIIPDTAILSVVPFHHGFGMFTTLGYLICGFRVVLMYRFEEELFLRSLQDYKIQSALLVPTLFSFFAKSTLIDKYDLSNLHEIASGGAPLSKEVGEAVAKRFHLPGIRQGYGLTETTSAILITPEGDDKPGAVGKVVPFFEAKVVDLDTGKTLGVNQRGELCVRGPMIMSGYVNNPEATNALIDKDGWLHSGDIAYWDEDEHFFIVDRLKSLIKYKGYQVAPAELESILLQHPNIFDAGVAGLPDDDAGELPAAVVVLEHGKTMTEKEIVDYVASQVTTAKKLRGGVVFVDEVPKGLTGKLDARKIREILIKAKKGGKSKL

CN(C)CCC[C@@]1(c2ccc(F)cc2)OCc2cc(C#N)ccc21
inactive: outcome [1] | outcome [2] | Potency [3] | outcome [4] | outcome [5] | outcome [6] | outcome [7] | Potency [8] | Potency [9] | Potency [10] | outcome [11] | outcome [12] | Potency [13] | outcome [14] | Potency [15] | outcome [16] | outcome [17] | outcome [18] | Potency [19]

N=C(N)N
inactive: outcome [1] | outcome [2] | Potency [3] | outcome [4] | outcome [5] | outcome [6] | outcome [7] | Potency [8] | Potency [9] | Potency [10] | outcome [11] | outcome [12] | Potency [13] | outcome [14] | Potency [15] | outcome [16] | outcome [17] | outcome [18] | Potency [19] | outcome [20]

Cc1cc(C)c(C)c(C)c1
inactive: outcome [1] | outcome [2] | Potency [3] | outcome [4] | outcome [5] | outcome [6] | outcome [7] | Potency [8] | Potency [9] | Potency [10] | outcome [11] | outcome [12] | Potency [13] | outcome [14] | Potency [15] | outcome [16] | outcome [17] | outcome [18] | Potency [19] | outcome [20]

C/C=C/C(=O)CCCC
inactive: outcome [1] | outcome [2] | Potency [3] | outcome [4] | outcome [5] | outcome [6] | outcome [7] | Potency [8] | Potency [9] | Potency [10] | outcome [11] | outcome [12] | Potency [13] | outcome [14] | Potency [15] | outcome [16] | outcome [17] | outcome [18] | Potency [19] | outcome [20]

CC/C=C/CCCCCCCCCCOC(C)=O
inactive: outcome [1] | outcome [2] | Potency [3] | outcome [4] | outcome [5] | outcome [6] | outcome [7] | Potency [8] | Potency [9] | Potency [10] | outcome [11] | outcome [12] | Potency [13] | outcome [14] | Potency [15] | outcome [16] | outcome [17] | outcome [18] | Potency [19] | outcome [20]

C[n+]1ccccc1/C=N/O
inactive: outcome [1] | outcome [2] | Potency [3] | outcome [4] | outcome [5] | outcome [6] | outcome [7] | Potency [8] | Potency [9] | Potency [10] | outcome [11] | outcome [12] | Potency [13] | outcome [14] | Potency [15] | outcome [16] | outcome [17] | outcome [18] | Potency [19] | outcome [20]

C[C@@H]1NC(=O)[C@@H](N)CNC(=O)[C@H](C2CCNC(N)=N2)NC(=O)/C(=C/NC(N)=O)NC(=O)[C@H](CNC(=O)C[C@@H](N)CCCN)NC1=O (stereo partly drawn)
inactive: viability change, negative = cytotoxic [1] 3.48% [at 0.628 µM] | activity, negative = cytotoxic [2] 1.55% [at 0.628 µM] | activation [3] 0.164% [at 0.628 µM] | activity change, negative = cytotoxicity [4] 13.9% [at 0.628 µM] | activity, negative = cytotoxicity [5] 1.69% [at 0.349 µM] | activity change, negative = inhibition [6] 9.3% [at 0.35 µM] | viability change, negative = cytotoxic [7] 0.985% [at 0.29 µM] | activation [8] -1.11% [at 0.29 µM] | activation [9] 5.99% [at 0.29 µM] | activity change, negative = cytotoxicity [10] 9.35% [at 0.29 µM] | activity change, negative = cytotoxicity [11] 5.1% [at 0.349 µM] | activity, negative = inhibition [12] 21% [at 0.349 µM] | activation [13] 0.189% [at 0.756 µM] | viability change, negative = cytotoxic [14] -0.374% [at 0.349 µM] | activity change, negative = inhibition [15] -1.34% [at 0.435 µM] | viability change, negative = cytotoxic [16] -0.0447% [at 0.349 µM] | activity change, negative = cytotoxicity [17] 0.72% [at 0.349 µM] | activity, negative = inhibition [18] -10.7% [at 0.349 µM] | activation [19] 4.38% [at 0.349 µM] | viability change, negative = cytotoxic [20] 10.7% [at 0.349 µM]

O=C(c1ccccc1)c1cccc(O)c1
inactive: outcome [1] | outcome [2] | Potency [3] | outcome [4] | outcome [5] | outcome [6] | outcome [7] | Potency [8] | Potency [9] | Potency [10] | outcome [11] | outcome [12] | Potency [13] | outcome [14] | Potency [15] | outcome [16] | outcome [17] | outcome [18] | outcome [20]

Cc1cc(O)c(Cl)cc1C
inactive: outcome [1] | outcome [2] | Potency [3] | outcome [4] | outcome [5] | outcome [6] | outcome [7] | Potency [8] | Potency [9] | Potency [10] | outcome [11] | outcome [12] | Potency [13] | outcome [14] | Potency [15] | outcome [16] | outcome [17] | outcome [18] | Potency [19] | outcome [20]

CN1CCN(C(=O)C2CCCCC2)CC1
inactive: outcome [1] | outcome [2] | Potency [3] | outcome [4] | outcome [5] | outcome [6] | outcome [7] | Potency [8] | Potency [9] | Potency [10] | outcome [11] | outcome [12] | Potency [13] | outcome [14] | Potency [15] | outcome [16] | outcome [17] | outcome [18] | Potency [19] | outcome [20]

CCCCCCCC(=O)N(C)C
inactive: outcome [1] | outcome [2] | Potency [3] | outcome [4] | outcome [5] | outcome [6] | outcome [7] | Potency [8] | Potency [9] | Potency [10] | outcome [11] | outcome [12] | Potency [13] | outcome [14] | Potency [15] | outcome [16] | outcome [17] | outcome [18] | Potency [19] | outcome [20]

CCCCN(CCCC)CCCCCCN(CCCC)CCCC
inactive: outcome [1] | outcome [2] | Potency [3] | outcome [4] | outcome [5] | outcome [6] | outcome [7] | Potency [8] | Potency [9] | Potency [10] | outcome [11] | outcome [12] | Potency [13] | outcome [14] | Potency [15] | outcome [16] | outcome [17] | outcome [18] | Potency [19] | outcome [20]

CC(=O)O[C@@H]1CC2C3CCc4cc(OC(=O)c5ccccc5)ccc4C3CCC2(C)[C@H]1OC(C)=O (stereo partly drawn)
inactive: outcome [1] | outcome [2] | Potency [3] | outcome [4] | outcome [5] | outcome [6] | outcome [7] | Potency [8] | Potency [9] | Potency [10] | outcome [11] | outcome [12] | Potency [13] | outcome [14] | Potency [15] | outcome [16] | outcome [17] | outcome [18] | Potency [19] | outcome [20]
